Screening results as filed in PubChem BioAssay.
HT1080-NT tox – kills 2HG-producing HT-1080-NT fibrosarcoma cells; 1.6% of 360,000 active; Potency, µM (highest dose often 46.1 µM), without a hit: top-dose activity, negative = less viability, usual class: cytotoxic; HT-1080-NT fibrosarcoma viability, CellTiter-Glo ATP luminescence, 48 h;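 also: NT is the 2HG producing partner of a matched IDH1 knockdown line; potency is read from the fitted curve at half-maximal effect; 0% = DMSO-treated cells and -100% = media-only wells without cells; nearly all actives have a fitted effect of over 55% in size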
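Fibrosarcoma NT cells, 750 per well in 5% FBS RPMI, were exposed to compound for 48 hours. Viability: CellTiter-Glo luminescence.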
ELG1 repair inh – blocks ELG1-dependent DNA repair in HEK293T cells; Potency, µM (doses to about 46.1 µM), for the others: top-dose activity change, negative = inhibition, hits mostly inhibitors; HEK293T ELG1-luciferase reporter, luminescence, 16 h; DNA damage induced by 5-fluorouridine; 2.3% of 330,000 active; also: potency is read from the fitted curve at half-maximal effect; nearly all actives have a fitted effect of over 55% in size
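Luminescence from the luciferase reporter, measured 30 min after ONE-Glo reagent at room temperature, was the read-out. Beforehand, 2,000 cells per well were exposed for 16 hr at 37 °C to 5-fluorouridine together with compound or vehicle.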
TDP1 cell CPT – DT40-hTDP1 cell growth loss with CPT | Potency, µM (series often up to 46.2 µM), for the others: top-dose activity change, negative = growth inhibition, most hits filed as inhibitors | AID 686979 | 12% of 420,000 active | chicken DT40 Tdp1-/-;hTDP1 cells + 20 nM CPT, ATP luminescence, 48 h; also: potency is read from the fitted curve at half-maximal effect; nearly all actives have a fitted effect of over 55% in size
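Chicken DT40 Tdp1-/- cells complemented with human TDP1, 400 cells/well, exposed to compounds plus 20 nM camptothecin for at least 48 h at 37 C; viability read as ATP content by CellTiter-Glo luminescence.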
IL-1B inflam inh – inflammasome signaling inhibition, IL-1 beta readout | THP-1 LPS/ATP IL-1B secretion, AlphaLISA, 16 h; hits give low values | activity change, % at 57.5 µM | 4.7% of 360,000 active; in the data active = activity change below about -50%; inconclusive = mostly about -30% to -49%
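Secreted IL-1B measured by AlphaLISA bead assay after 16 h compound exposure of THP-1 cells; compounds (final up to 57.5 uM) added 1 h before LPS (250 ng/mL) and ATP (1.25 mM) stimulation; lower signal means less secretion.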
TDP1 cell noCPT – qHTS for Inhibitors of human tyrosyl-DNA phosphodiesterase 1 (TDP1): qHTS in cells in absence of CPT; DT40 Tdp1-/- hTDP1 cells, no CPT, ATP luminescence, 48 h; Potency, µM (highest dose often 46.2 µM), for the others: at the highest dose activity change, negative = growth inhibition, most hits filed as inhibitors; 15% of 420,000 active; also: potency is read from the fitted curve at half-maximal effect; nearly all actives have a fitted effect of over 55% in size
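Cells were dispensed at 400 per well, compounds added by pin tool, plates incubated ≥48 hr at 37 °C, then CellTiter-Glo added for 30 min at room temperature before luminescence reading. Line: DT40 Tdp1-/- complemented with hTDP1; camptothecin omitted.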
HT1080 IDH1KD tx – HT-1080 IDH1 knockdown cell toxicity (counter line) | HT-1080 IDH1 knockdown viability, ATP luminescence, 48 h | Potency, µM (series often up to 46.1 µM), inactives show at the highest dose activity, negative = toxicity, actives largely listed as cytotoxic | 2% of 360,000 active | AID 686971;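 also: potency is read from the fitted curve at half-maximal effect; 0% = DMSO wells and -100% = cell-free medium wells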
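Assay cells: HT-1080 with IDH1 knockdown, 750 per well, RPMI/5% FBS. Exposure: 48 h at 37 °C following 2 h pre-incubation. Read: CellTiter-Glo luminescence; fitted concentration-response, curve class assigned.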
Numbers without * were called inactive; u = inconclusive; x = no result shown; [ ] = another dose, or the depositor's remark. A selection: hits, their analogues and other compounds. The true share with any hit is near 19%. Unless noted, calls follow the shape of the dose curve; as a rule, active = well fitted curve in the direction sought with a large enough effect; inconclusive = small, poorly fitted or top-dose-only effect, or another doubt; inactive = no such curve, though single readings can be large; an effect the other way counts as inactive or inconclusive. Unless noted, % is scaled to controls: 0 for no effect and ±100 for the full control effect.

SMILES	HT1080-NT tox	ELG1 repair inh	TDP1 cell CPT	IL-1B inflam inh	TDP1 cell noCPT	HT1080 IDH1KD tx
Cc1ccc(S(=O)(=O)N2CCCCC2)cc1NCC(=O)Nc1ccc(Br)cc1F	u	x	4.61µM*	u	3.66µM*	u
COc1ccc(CNC(=O)c2cc(C3CC3)nc3c2cnn3C(C)C)cc1	-5.7%	-9.9%	u	u	u	-2.9%
COc1ccc(NC(=O)CCc2nc3c(C)nn(-c4ccc(C)cc4)c3n(C)c2=O)c(OC)c1	x	x	-4.9%	x	-19.3%	x
COc1cc(C2C(=O)N(C3CCCCCC3)CC(=O)N2CCC2=CCCCC2)ccc1OC(C)C (stereo not given)	x	x	18.4µM*	x	20.6µM*	x
Cc1ccc(-c2cc3ncc(C(=O)c4cc([N+](=O)[O-])ccc4O)cn3n2)cc1	x	x	u	x	2.31µM*	x
CCO[C@H]1OC(C(=O)N2CCOCC2)=C[C@@H](c2ccc(Br)cc2)[C@@H]1CCCO	14.6%	-2.4%	u	-14.1	-18.4%	8.2%
COC(=O)c1c(-c2ccc(OC)cc2)oc2ccccc12	6.5%	15.2%	-14.0%	24.4	-15.5%	7.9%
Cc1ccc(/C=N/Nc2nncc(-c3ccccc3)n2)o1	-23.3%	u	-5.0%	-9.4	u	-19.8%
CCC(Oc1ccccc1)C(=O)Nc1ccccc1N1CCCCC1 (stereo not given)	-22.2%	-5.9%	u	0.0	u	-14.5%
CC(=O)Nc1nc(C2CC2)cc(-c2ccccc2)c1C#N	0.1%	5.3%	2.7%	-14.9	1.2%	-11.8%
COc1ccc(CN(Cc2cc3cccc(C)c3[nH]c2=O)C(=O)N(C)C)cc1	3.6%	u	-19.7%	6.1	-11.3%	6.0%
COC(=O)c1cccc(C23CC4(C2)[C@H](CN(Cc2ccc(C(F)(F)F)cc2)[C@@H]4c2ccccc2)C3c2ccccc2)c1 (stereo not given in full)	-4.5%	0.0%	29.1µM*	39.2	16.4µM*	-17.5%
CCCNC(=O)c1ccc(N2CCC3(CC2)CC(c2cccc(Br)c2)=NO3)c([N+](=O)[O-])c1	-12.9%	u	6.51µM*	u	8.2µM*	-14.4%
CCn1c(SCC(=O)Nc2nccs2)nnc1-c1ccc(S(=O)(=O)N2CCCCCC2)cc1	-19.5%	20.6µM*	16.4µM*	0.0	18.4µM*	-9.0%
O=C(Cn1cc(C(=O)c2cccs2)c2ccccc21)Nc1ccc(Br)cc1	x	x	u	x	5.8µM*	x
Cc1ccc(C)c(OCCOCCn2c(-c3ccc(Br)cc3)nc3ccccc3c2=O)c1C	x	x	u	x	15.1%	x
CC(C)(C)NC(=S)NCCc1ccccc1	1.7%	u	-5.3%	7.6	-25.7%	7.3%
COc1ccccc1NC(=O)CSc1ccc(-c2ccc(-n3cccn3)cc2)nn1	-0.1%	-8.0%	u	-14.7	18.4µM*	7.8%
Cc1ccc(C2C3=C(CC(C)(C)CC3=O)NC3=C2C(=O)c2ccccc23)cc1 (stereo not given)	u	u	20.6µM*	-57.3*	18.4µM*	-28.9%
CCN(CC(O)Cn1c2ccccc2c2ccccc21)S(=O)(=O)c1ccc(C)cc1 (stereo not given)	-4.0%	u	29.1µM*	u	u	-26.6%
CC(=O)c1cccc(NC(=O)c2oc3c(c2C)-c2nn(Cc4ccc(Cl)cc4)cc2CC3)c1	x	x	u	x	25.9µM*	x
CC(C)(C)C1CCC(N2CCN(c3ccccc3)CC2)CC1 (stereo not given)	1.1%	2.3%	u	0.1	u	0.6%
CCOc1ccccc1CNS(=O)(=O)c1ccc(-c2cnc(C3CC3)o2)cc1	7.31µM*	-15.1%	0.82µM*	32.1	0.651µM*	1.16µM*
CC1(C)Nc2ccc(O)cc2-c2c1ssc2=S	-11.0%	11.6µM*	0.731µM*	-12.1	2.06µM*	-2.3%
CC(O)Cn1c(N2CCCC2)nc2c1c(=O)n(C)c(=O)n2C (stereo not given)	-1.3%	5.8%	-0.4%	7.1	10.0%	-0.4%
SMILES	HT1080-NT tox	ELG1 repair inh	TDP1 cell CPT	IL-1B inflam inh	TDP1 cell noCPT	HT1080 IDH1KD tx
COc1ccc(/C=N/Nc2cc(C)nc(N)n2)cc1	-1.7%	u	-23.5%	-0.2	-7.7%	-13.8%
CC(C)c1c(C(=O)N/N=C/c2cccc3ccccc23)nnn1-c1nonc1N	-24.4%	u	u	11.9	u	u
COc1ccc(-n2nc3c(c2NC(=O)c2ccc4c(c2)OCO4)CS(=O)(=O)C3)cc1	-4.9%	-2.2%	-16.0%	-0.6	16.9%	0.3%
COc1cccc(CN(C)C(=O)c2cccc(NC(=O)CC3SC(N4CCCCC4)=NC3=O)c2)c1OC (stereo not given)	0.6%	u	u	-13.4	18.4µM*	-6.2%
CCOc1ccccc1NC(=O)CC1Nc2cc(C)c(C)cc2NC1=O (stereo not given)	-1.6%	u	18.4µM*	34.9	u	-14.3%
O=C(COc1ccc(Br)cc1CNCCc1ccccc1)NCc1ccccc1	20.6µM*	7.9%	11.6µM*	u	7.31µM*	u
Cn1c(N)c(C(=O)CSc2nn(-c3ccc(F)cc3)c(=S)s2)c(=O)n(C)c1=O	3.7%	u	20.6µM*	8.7	23.1µM*	1.6%
COc1ccc(OC)c(S(=O)(=O)N2CCN(c3ccc(F)cc3)CC2)c1	-6.7%	-3.9%	-18.4%	-1.9	-17.3%	1.1%
COC(=O)[C@@H]1C[C@@]2(O)[C@@H](O)[C@@H](O)[C@@H](O)C[C@H]2N1CC1CCCCC1	10.6%	15.4%	3.8%	15.0	-1.6%	8.1%
O=C(COc1ccccc1)Nc1ccc(Cl)c(-c2nc3ncccc3o2)c1	19.8%	6.2%	-24.8%	-5.3	-12.4%	20.0%
OC(COc1c(F)cc(Br)cc1F)CN1CCc2ccccc2C1 (stereo not given)	-1.8%	-9.6%	u	-7.1	u	1.5%
O=c1ccn(Cc2ccccc2)c2ccccc12	0.9%	11.8%	11.6µM*	30.9	13µM*	1.3%
CCOCCCn1c(=N)c(C(=O)NC2CCCCC2)cc2c(=O)n3ccccc3nc21	x	x	-5.2%	x	u	x
O=C1OC[C@H]2CCCN2C(=O)[C@@H](CC(=O)N(CCO)Cc2ccccc2)C/C=C\C[C@@H]1Cc1ccc(F)cc1	-9.2%	u	7.31µM*	-25.4	18.4µM*	-0.3%
COc1cc(CCC(=O)Nc2nnc(C)s2)cc(OC)c1OC	6.51µM*	3.0%	4.61µM*	21.9	2.91µM*	7.31µM*
